# PubChem BioAssay (NCI)
# The panel holds about 83,000 compounds, 20% with a hit somewhere; the sample as a whole holds those more often.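 Assay: single dose, 48 h. Readout: percent growth (0 = no net growth; negative = cell death). Active: <10.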 Values without a mark were called inactive. Calls of active or inactive are those of the source.
# Assays:
# Test in all cases: NCI-60 one-dose screen, 48 h (100 = growth as untreated, 0 = no growth, -100 = all killed)
# Details in all cases: 10 µM unless noted
# HCT-15 colon = tested on: HCT-15 colon
# HT29 colon = tested on: HT29 colon
# SNB-75 CNS = tested on: SNB-75 CNS
# SNB-19 CNS = tested on: SNB-19 CNS
# U251 CNS = tested on: U251 CNS
# PC-3 prostate = tested on: PC-3 prostate
# SK-MEL-5 melanoma = tested on: SK-MEL-5 melanoma
# UACC-62 melanoma = tested on: UACC-62 melanoma
# LOX IMVI melanoma = tested on: LOX IMVI melanoma
# SK-MEL-28 melanoma = tested on: SK-MEL-28 melanoma
Compound,growth (HCT-15 colon),growth (HT29 colon),growth (SNB-75 CNS),growth (SNB-19 CNS),growth (U251 CNS),growth (PC-3 prostate),growth (SK-MEL-5 melanoma),growth (UACC-62 melanoma),growth (LOX IMVI melanoma),growth (SK-MEL-28 melanoma)
NNCCc1ccc(NC(=O)CCCc2ccc(C(=O)Nc3ccccc3N)cc2)cc1,96.8%,51.1%,68.2%,85.5%,54.1%,55.1%,57.1%,49.2%,63.7%,75.6%
CC/C=C\C[C@H](O)C/C=C1/C(=O)C=C[C@@H]1C/C=C\CCCC(=O)O,74.6%,47.9%,88.9%,65%,3.29% (active),61.3%,60.3%,27.7%,17.4%,54.4%
[2H]C([2H])([2H])Oc1ccc(F)cc1/C=C/C(=O)/C=C(O)/C=C/c1cc(F)ccc1OC([2H])([2H])[2H],79.9%,98.8%,94.9%,91.8%,76.8%,93.1%,92.8%,80.6%,85.1%,116%
COc1cc2c(c(OC)c1OC)C(=O)CC(c1cccc(NC(=O)c3ccc(C#N)cc3)c1)O2 (stereo not given),75.7%,84.9%,74.9%,92%,80.5%,53%,43.2%,33.9%,65.7%,90.6%
CCOC(=O)/C=C1\S/C(=N\Nc2cc(=O)[nH]c3ccccc23)N(c2ccccc2)C1=O,98.7%,113%,80.1%,100%,94.2%,95.4%,104%,97%,97.2%,110%
COc1ccc(C[n+]2c3ccccc3n3c4ccc(N)cc4ccc32)c(OC)c1OC,101%,39.2%,61.4%,15.5%,8.81% (active),43.3%,42.6%,60.1%,85.2%,64.5%
COc1cc(OC)c(C(=O)C(CN(C)C)CN(C)C)cc1OC,-52.4% (active),2.66% (active),91.4%,102%,101%,94.5%,101%,19.2%,-68.8% (active),21.8%
O=C1/C=C/[C@@H](O)[C@@H]2C[C@@H](O)C[C@H]2/C=C/CCC[C@H](CCO)O1,10%,-2.5% (active),33.1%,31.4%,20.7%,19.6%,-94.6% (active),25.3%,-61.4% (active),-3.47% (active)
CC(=C(c1ccc(OCCN2CCCCC2)cc1)c1ccc(OCCN2CCCCC2)cc1)c1ccc(Cl)cc1,-88.3% (active),-86.3% (active),-97.3% (active),-91.2% (active),-90.7% (active),-82.4% (active),-96.9% (active),-76.9% (active),-94.5% (active),-96.1% (active)
C[C@H](CCCC(=O)NCC#CCN1CCN(C)CC1)[C@H]1CC[C@H]2[C@@H]3CC[C@@H]4CC(=O)CC[C@]4(C)[C@H]3CC[C@]12C,78.6%,32.2%,89.8%,102%,88%,77.1%,90.7%,97.7%,86.7%,89.3%
Nc1nc(NC(=O)Nc2ccc(C(=O)O)cc2)nn1-c1ccc(S(N)(=O)=O)cc1,105%,105%,90.4%,90.6%,93.2%,83.6%,96.1%,96.2%,98.8%,100%
CC(=O)c1sc2sc(C(C)=O)c(C)c2c1C,105%,79.4%,90.6%,105%,93.9%,77.7%,98.2%,75%,95.6%,100%
O=S(=O)(NCCCNc1nccc(-c2c(-c3cccc(F)c3)nc3occn23)n1)c1ccc(F)cc1,58.3%,21.9%,73.5%,84.9%,56.1%,29.4%,32.7%,26.5%,44.7%,64.2%
CCCCNc1nnc2n(Cc3ccccc3)c(=O)c3c4c(sc3n12)CCCC4,30.5%,24.8%,66.4%,56.5%,48.5%,42.7%,27.7%,32.5%,30.2%,60.7%
O=C1Nc2ccccc2/C1=C\c1c[nH]c2ccc(Br)cc12,48.7%,86.7%,56.1%,88.6%,85%,70.8%,35.4%,80.1%,50.6%,72.7%
COc1cccc(/C=C/C(=O)c2cccc(Nc3nc(Nc4ccccc4)nc(Nc4ccccc4)n3)c2)c1,73.4%,65.8%,71.8%,102%,53.8%,73.5%,77.9%,92%,74.4%,112%
CCc1ccc(CCC(=O)Nc2ncc(Cc3cc(Cl)ccc3Cl)s2)o1,13%,2.01% (active),-12.1% (active),21%,21.7%,23.8%,25.2%,18.7%,30.2%,55.9%
CN(Cc1cnc2nc(N)nc(N)c2n1)c1ccc(C(=O)NC(CCC(=O)O)C(=O)O)cc1Br (stereo not given),34.9%,21.2%,54.5%,45.4%,43%,56.9%,13.8%,30.9%,17.7%,50%
COc1cccc(CCNc2ncnc3c2ncn3Cc2nnc3c4ccccc4c(Cl)nn23)c1,45.2%,81.7%,50.5%,74.4%,50.7%,59.5%,77.1%,32.9%,8.78% (active),71.6%
CCN1CCN(c2cc(C)nc(N(CCNc3ccnc4cc(Cl)ccc34)Cc3ccc4c(c3)OCO4)n2)CC1,-28.8% (active),-37.9% (active),-75.3% (active),29.7%,-50.4% (active),20%,-95.8% (active),-32.2% (active),-80.3% (active),-65.6% (active)
CCCn1nc(C(=O)N(C)Cc2ccccc2)c2c1CCC(N1CCc3ccccc31)C2 (stereo not given),96.3%,102%,100%,90.2%,96.9%,77.2%,99.7%,85.2%,100%,106%
O=C(C1=Cc2cc3ccccc3n2Cc2cnnn21)c1ccc(O)cc1,37.3%,27.3%,31%,63.2%,53.5%,62.4%,54.2%,32.9%,50.6%,66.8%
CNC(=O)c1cc(Oc2ccc3c(c2)sc2nc(-c4ccc(OC)cc4)cn23)ccn1,52.7%,65.6%,76.8%,79.8%,81.8%,58.3%,20.3%,40.2%,82.1%,67.9%
Cc1c(CN)cc(-c2ccc(Cl)cc2)n1-c1ccccc1,80.9%,103%,78.5%,84.7%,79.9%,89.4%,82.4%,57%,67%,114%
CCN1C(=O)N(CC)C2C1NN=c1s/c(=C\c3cnc(C)n3C)c(=O)n12 (stereo not given),27.7%,0.594% (active),-24.7% (active),25.6%,7.74% (active),17.5%,17.9%,31.2%,34.5%,42.7%
Cc1nc2cc(O)c(O)cc2cc1Oc1ccc(NC(=O)Nc2ccc(Cl)c(Cl)c2)cc1,37.2%,48%,75.8%,49%,41.4%,39.3%,-42.2% (active),84.5%,0.463% (active),79.1%
COc1cc(-c2nc3cc(Cl)c(Cl)cc3[nH]2)ccc1OCC(=O)N=Nc1c(O)[nH]c2ccc(Cl)cc12,58.4%,9.24% (active),6.76% (active),9.74% (active),-89.4% (active),0.522% (active),-62.9% (active),-11.7% (active),-83.5% (active),-2.83% (active)
